Drawing on PubChem BioAssay (NCI), this text covers growth for nine compounds.

Assay in all cases: NCI-60 one-dose screen, 48 h (100 = growth as untreated, 0 = no growth, -100 = all killed)
What all share (details): 10 µM

For assay [1], the system named is SR leukemia.
Assay [2] deals with RPMI-8226 leukemia.
Assay [3] has as its system OVCAR-8 ovarian.
In assay [4] the test system is OVCAR-5 ovarian.
The subject of assay [5] is OVCAR-4 ovarian.
The subject of assay [6] is SK-OV-3 ovarian.
Assay [7] deals with IGROV1 ovarian.
Assay [8] relates to OVCAR-3 ovarian.
The test system of assay [9] is HS 578T breast.
Assay [10] concerns NCI/ADR-RES ovarian.
Assay [11] has as its system T-47D breast.
The subject of assay [12] is BT-549 breast.
Assay [13] relates to MDA-MB-435 melanoma.
For assay [14], the system named is SW-620 colon.
The subject of assay [15] is MCF7 breast.
For assay [16], the system named is HCT-116 colon.
In assay [17] the test system is HCC-2998 colon.
In assay [18] the test system is MDA-MB-468 breast.
Assay [19] relates to KM12 colon.

Several values for one entry are separate records, joined by “and”; a condition that tells them apart may be missing. Equal values may be shown once. Compounds without any hit were thinned out: in the full panel of roughly 83,000, 20% have a hit.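 Activity criterion: percent growth below 10, measured after cells in 96-well plates were exposed to a single compound concentration for 48 hours.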 Activity calls are given as the source filed them.

As for `O=C(Nc1cccc([N+](=O)[O-])c1)Nc1cccc([N+](=O)[O-])c1`, the growth in assay [1] was 88.7% (inactive); in [2], 31.9% (inactive); in [3], 88.7% (inactive); in assay [4] it was 94.1% (inactive); in [5], 73.6% (inactive); in assay [6], 129% (inactive). For the same compound, the growth in assay [7] was 88.6% (inactive); in assay [8], 60.7% (inactive); in [9], 92.5% (inactive); in [10], 65.4% (inactive); in [11] it was 40.6% (inactive); in assay [12], 67.1% (inactive). Moreover, the growth in assay [13] is 90.3% (inactive); in assay [14], 87.9% (inactive); in [15], 72.5% (inactive); in [16], 54.4% (inactive); in assay [17], 88% (inactive); in assay [18] it was 7.95% (active) and 24.6% (inactive).

Take `COc1cnc2c(c1)C(=O)c1c-2n(CCCNC(C)C)c(=O)c2cc(OC)c(OC)cc12`: the growth in assay [1] was 2.52% (active); in [2], -14.8% (active); in assay [3], 37% (inactive); in assay [4], 70.8% (inactive); in [5], 28.2% (inactive); in assay [6], 22.1% (inactive). Besides, the growth in assay [7] is 32% (inactive); in [8] it was 5.2% (active); in assay [9], 103% (inactive); in [10], 29.1% (inactive); in assay [11], 36.2% (inactive); in assay [12], 56.4% (inactive). Besides, the growth is 44% (inactive) in assay [13]; -24.9% (active) in assay [14]; 11.8% (inactive) in assay [15]; 48.9% (inactive) in assay [17]; 29.5% (inactive) in [19]; 8.82% (active) in [18].

As to `CN1CCc2c(sc3ncnc(N/N=C/c4ccc5ccccc5c4)c23)C1`, the growth was 9.62% (active) in assay [1]; 42.6% (inactive) in assay [2]; 78.6% (inactive) in [3]; 88.6% (inactive) in assay [4]; 73.9% (inactive) in assay [5]; 96.1% (inactive) in assay [6]. The growth is 87.9% (inactive) in assay [7]; 75% (inactive) in assay [8]; 62.3% (inactive) in assay [9]; 76.7% (inactive) in assay [10]; 92.1% (inactive) in [11]; 71.1% (inactive) in [12]. In addition, the growth is 72.5% (inactive) in [13]; 22.9% (inactive) in [14]; 20.7% (inactive) in assay [15]; -13.2% (active) in assay [16]; 78.1% (inactive) in assay [19]; 42% (inactive) in assay [18].

Turning to `COc1cc2oc(-c3cccc(C(=O)Nc4ccc(Cl)cc4)c3)cc(=O)c2c(OCCNC(=O)CNC(=O)OC(C)(C)C)c1OC`, the growth in assay [1] is 37.5% (inactive); in assay [2], 29.4% (inactive); in assay [3], 48% (inactive); in [4], 67.8% (inactive); in assay [5] it was 65.8% (inactive); in assay [6], 92.7% (inactive). For the same compound, the growth was 50.9% (inactive) in assay [7]; 98.3% (inactive) in assay [8]; 62.8% (inactive) in assay [9]; 50.6% (inactive) in assay [10]; 59% (inactive) in [11]; 51.2% (inactive) in assay [12]. For the same compound, the growth in assay [13] is 66.7% (inactive); in assay [14], 110% (inactive); in assay [15], 42% (inactive); in [17], 102% (inactive); in assay [19] it was 48.6% (inactive); in assay [18], 67.4% (inactive).

In the case of `O=C(Cn1nc(-c2ccccc2)ccc1=O)NNC(=S)NC1CCCCC1`, the growth in assay [1] is 89.4% (inactive); in assay [2], 97% (inactive); in assay [3] it was 112% (inactive); in assay [4] it was 105% (inactive); in assay [5], 114% (inactive); in assay [6], 112% (inactive). Moreover, the growth in assay [7] was 104% (inactive); in assay [8], 122% (inactive); in assay [9] it was 101% (inactive); in [10], 105% (inactive); in assay [11] it was 82% (inactive); in assay [12] it was 111% (inactive). Further, the growth in assay [13] was 110% (inactive); in [14] it was 113% (inactive); in assay [15], 99.4% (inactive); in [16], 112% (inactive); in assay [19], 109% (inactive); in assay [18], 103% (inactive).

With `COc1ccc(NC(=O)Cn2c(/C=C/c3ccc(N(C)C)cc3)nc3ccccc3c2=O)cc1`, the growth in assay [1] was 72.5% (inactive); in assay [2], 57.1% (inactive); in assay [3] it was 21% (inactive); in assay [4] it was 66.4% (inactive); in assay [5], 58.7% (inactive); in [6], 24.7% (inactive). Besides, the growth was 47.2% (inactive) in [7]; 26.9% (inactive) in assay [8]; 65.7% (inactive) in assay [9]; 32.2% (inactive) in assay [10]; 44.2% (inactive) in [11]; -9.99% (active) in [12]. In addition, the growth in assay [13] was 54.3% (inactive); in assay [14], 48% (inactive); in assay [15] it was 21.5% (inactive); in [16], 28.6% (inactive); in assay [19] it was 50.5% (inactive).

Turning to `OCCCNc1oc(-c2ccccc2)nc1[P+](c1ccccc1)(c1ccccc1)c1ccccc1`, the growth in assay [1] was 1.71% (active); in assay [2], 4.55% (active); in assay [3], 8.02% (active); in assay [4] it was 26.2% (inactive); in [5] it was 16.6% (inactive); in [6] it was -4.9% (active). The growth in assay [7] was -19.4% (active); in assay [8], -8.66% (active); in assay [9], -13.3% (active); in assay [10], 95% (inactive); in assay [11] it was 7.19% (active); in assay [12], -40.5% (active). The growth was 6.46% (active) in assay [13]; 11.5% (inactive) in assay [14]; 0.534% (active) in assay [15]; 7.82% (active) in assay [16]; -45.9% (active) in assay [19]; -41.3% (active) in assay [18].

`CN(CCO)c1oc(-c2ccccc2)nc1[P+](c1ccccc1)(c1ccccc1)c1ccccc1`: the growth is 5.21% (active) in assay [1]; 7.8% (active) in assay [2]; 12.3% (inactive) in assay [3]; 16.2% (inactive) in assay [4]; 15.1% (inactive) in assay [5]; -13.5% (active) in assay [6]. The growth in assay [7] is 6.36% (active); in [8], -0.969% (active); in [9], -11.4% (active); in assay [10], 96.6% (inactive); in assay [11] it was 0.664% (active); in assay [12], -22.5% (active). Also, the growth in assay [13] was 2.53% (active); in [14] it was 11.5% (inactive); in assay [15], 0.978% (active); in [16], 6.5% (active); in assay [17] it was 10.8% (inactive); in [18] it was -55.9% (active).

Turning to `Cc1cc(C)nc(/N=C(\N)Nc2ccc(S(=O)(=O)Nc3nc(C)cc(C)n3)cc2)n1`, the growth in assay [1] is 99.8% (inactive); in assay [2], 98.9% (inactive); in [3], 107% (inactive); in assay [4], 119% (inactive); in [5] it was 111% (inactive); in assay [6], 106% (inactive). Besides, the growth in [7] was 106% (inactive); in assay [8], 112% (inactive); in [9], 103% (inactive); in assay [10], 110% (inactive); in [11], 100% (inactive); in assay [12] it was 117% (inactive). Also, the growth in assay [13] was 109% (inactive); in [14], 109% (inactive); in [15], 95.1% (inactive); in assay [17], 113% (inactive); in assay [19], 111% (inactive); in assay [18], 106% (inactive).
